Data as given in the supplement of paper PMC11865577.
Where a name gives a salt, the structure may show the parent alone.

Legend:
Assay in all cases: normalised indicator fluorescence (fraction of RNA + indicator signal without compound); higher = less displacement of indicator (weaker competition)
Settings in all cases: compound concentration: 5 uM, 30 min
hsa-mir-191 loop = tested on: hsa-mir-191 loop
How it was run: (§1)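 For the displacement screen, RNA and a TO-PRO-1 or TO-PRO-3 indicator were held in 20 mM phosphate pH 7.0 with 20 mM NaCl and 80 mM KCl in 96-well plates. After adding 0.25 μL of each 1 mM DMSO stock (about 5 uM final) and waiting 30 min, fluorescence was measured on an Infinite 200 PRO with excitation at 485 or 620 nm. Each value is the mean of two independent experiments, expressed as blank-subtracted indicator fluorescence relative to the no-compound RNA-plus-indicator signal.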

hsa-mir-21 loop = tested on: hsa-mir-21 loop
How it was run: as §1

hsa-mir-221 loop = tested on: hsa-mir-221 loop
How it was run: as §1

hsa-mir-374a loop = tested on: hsa-mir-374a loop
How it was run: as §1

hsa-mir-6850 loop = tested on: hsa-mir-6850 loop
How it was run: as §1

[1] = indicator: TO-PRO-1 0.1 uM, RNA concentration: 0.1 uM
[2] = indicator: TO-PRO-3 0.5 uM, RNA concentration: 0.5 uM

| Structure (SMILES) | normalised indicator fluorescence (hsa-mir-191 loop; [1]) | normalised indicator fluorescence (hsa-mir-191 loop; [2]) | normalised indicator fluorescence (hsa-mir-21 loop; [1]) | normalised indicator fluorescence (hsa-mir-21 loop; [2]) | normalised indicator fluorescence (hsa-mir-221 loop; [1]) | normalised indicator fluorescence (hsa-mir-221 loop; [2]) | normalised indicator fluorescence (hsa-mir-374a loop; [1]) | normalised indicator fluorescence (hsa-mir-374a loop; [2]) | normalised indicator fluorescence (hsa-mir-6850 loop; [1]) | normalised indicator fluorescence (hsa-mir-6850 loop; [2]) |
| --- | --- | --- | --- | --- | --- | --- | --- | --- | --- | --- |
| CC1=NN(c2ccccc2)C(=O)C1 [Edaravone] | 1.06 | 1.11 | 1.07 | 1.04 | 1.05 | 1.04 | 1.06 | 1.12 | 1.05 | 1.05 |
| O=[N+]([O-])c1ccc(-c2nc(-c3ccc(F)cc3)c(-c3ccncc3)[nH]2)cc1 | 1.06 | 1.03 | 0.973 | 1.03 | 1.16 | 1.03 | 1.59 | 1.15 | 0.975 | 1.03 |
| CC1(C)OC(=O)C=C[C@]2(C)[C@H]3CC[C@@]4(C)[C@H](c5ccoc5)OC(=O)[C@H]5O[C@]54[C@]3(C)C(=O)C[C@@H]12 [Obacunone] | 1.07 | 1.03 | 1.06 | 1.08 | 1.12 | 1.07 | 1.11 | 1.09 | 0.979 | 1.05 |
| CCc1oc2ccccc2c1C(=O)c1cc(Br)c(O)c(Br)c1 [Benzbromarone] | 0.976 | 1.01 | 0.927 | 1.05 | 1 | 1.09 | 1.16 | 1.34 | 0.95 | 1.04 |
| CN1CCN(c2ccc(C(=O)Nc3n[nH]c4ccc(Cc5cc(F)cc(F)c5)cc34)c(NC3CCOCC3)c2)CC1 [Entrectinib] | 1.11 | 1.04 | 1.04 | 1.04 | 1.04 | 1.18 | 1.09 | 1.56 | 1.01 | 1.03 |
| COc1ccc(-c2nc(-c3cc(C(F)(F)F)cc(C(F)(F)F)c3)n(Cc3ccc(C(N)=O)cc3)c2-c2ccc(OC)cc2)cc1 [Apoptozole] | 0.992 | 1.01 | 1.01 | 1.03 | 1.05 | 1.21 | 1.06 | 1.36 | 0.966 | 0.976 |
| CC1=C[C@]2(O)O[C@@]3(CC2=C(C)C)[C@@H](C)CC[C@@H]13 [Curcumenol] | 1 | 1.02 | 1.06 | 1.04 | 1.01 | 1.31 | 1.08 | 1.33 | 1.02 | 0.985 |
| O=C(O)C(O)Cc1ccc(O)c(O)c1 (stereo not given) [Sodium Danshensu] | 0.941 | 1.02 | 0.888 | 1.05 | 0.976 | 1.05 | 1.07 | 0.994 | 0.964 | 1.08 |
| Fc1ccc(-c2nc3n(c2-c2ccncc2)CCS3)cc1 | 1.08 | 1.08 | 0.993 | 1.02 | 1.07 | 1.13 | 1.09 | 1.18 | 0.947 | 1.04 |
| C[S+]([O-])c1ccc(-c2nc(-c3ccc(F)cc3)c(-c3ccncc3)[nH]2)cc1 (stereo not given) | 0.969 | 1.02 | 1.05 | 1.02 | 1.01 | 1.05 | 1.07 | 1.04 | 1.08 | 1.04 |
| COC1=C2C[C@@H](C)C[C@H](OC)[C@H](O)[C@@H](C)/C=C(\C)[C@H](OC(N)=O)[C@@H](OC)/C=C\C=C(/C)C(=O)NC(=CC1=O)C2=O [Geldanamycin] | 1.09 | 1.08 | 1.04 | 1.05 | 1.04 | 1.09 | 1.11 | 1.31 | 1.09 | 1.02 |
| CCc1cc(C(N)=S)ccn1 [Ethinamide] | 1.07 | 1.01 | 1.1 | 1.04 | 1.04 | 1.07 | 1.18 | 1.2 | 1.04 | 1.05 |
| CCCC(C(=O)OCCN(CC)CC)(c1ccccc1)c1ccccc1 [Proadifen hydrochloride] | 1.01 | 1.04 | 0.923 | 1 | 1.08 | 1.05 | 1.16 | 1.17 | 0.941 | 1.02 |
| O=C(NC(Cc1cc(=O)[nH]c2ccccc12)C(=O)O)c1ccc(Cl)cc1 (stereo not given) [Rebamipide] | 1.07 | 1.14 | 0.99 | 1.03 | 1.08 | 1.04 | 1.1 | 1.13 | 1.19 | 1.03 |
| CO[C@H]1/C=C/O[C@@]2(C)Oc3c(C)c(O)c4c(c3C2=O)C2=NC3(CCN(CC(C)C)CC3)NC2=C(NC(=O)/C(C)=C\C=C\[C@H](C)[C@H](O)[C@@H](C)[C@@H](O)[C@@H](C)[C@H](OC(C)=O)[C@@H]1C)C4=O [Rifabutin] | 1.04 | 1.01 | 1.03 | 0.969 | 0.997 | 1.01 | 1.34 | 1.04 | 0.991 | 1.07 |
| Nc1c(Br)cc(Br)cc1CN[C@H]1CC[C@H](O)CC1 [Ambroxol] | 0.949 | 1.04 | 0.88 | 1.17 | 1.04 | 1.02 | 1.16 | 1.12 | 0.965 | 1.06 |
| N#CC(c1ccnc(OCc2ccc(CN3CCOCC3)cc2)n1)c1nc2ccccc2s1 (stereo not given) | 1.03 | 0.659 | 1.14 | 0.839 | 1.37 | 0.837 | 1.26 | 0.694 | 0.827 | 0.505 |
| CCNC(=O)c1noc(-c2cc(C(C)C)c(O)cc2O)c1-c1ccc(CN2CCOCC2)cc1 [Luminespib] | 1.08 | 1.05 | 1.03 | 1.02 | 1.06 | 1.05 | 1.04 | 1.15 | 1.01 | 1.06 |
| CC(C)OC(=O)CCC/C=C\C[C@@H]1[C@@H](CC[C@@H](O)CCc2ccccc2)[C@H](O)C[C@@H]1O [Latanoprost] | 1.01 | 1.03 | 0.985 | 0.978 | 1.01 | 1.05 | 1.01 | 1.06 | 1.06 | 1.04 |

| Structure (SMILES) | normalised indicator fluorescence (hsa-mir-191 loop; [1]) | normalised indicator fluorescence (hsa-mir-191 loop; [2]) | normalised indicator fluorescence (hsa-mir-21 loop; [1]) | normalised indicator fluorescence (hsa-mir-21 loop; [2]) | normalised indicator fluorescence (hsa-mir-221 loop; [1]) | normalised indicator fluorescence (hsa-mir-221 loop; [2]) | normalised indicator fluorescence (hsa-mir-374a loop; [1]) | normalised indicator fluorescence (hsa-mir-374a loop; [2]) | normalised indicator fluorescence (hsa-mir-6850 loop; [1]) | normalised indicator fluorescence (hsa-mir-6850 loop; [2]) |
| --- | --- | --- | --- | --- | --- | --- | --- | --- | --- | --- |
| CC(=O)O[C@H]1C[C@@]2(C)[C@@H](C[C@@H](O)[C@H]3[C@@]4(C)CC[C@@H](O)[C@@H](C)[C@@H]4CC[C@@]32C)/C1=C(\CCC=C(C)C)C(=O)O [Sodium fusidate] | 1.06 | 1.05 | 0.986 | 1.07 | 1.01 | 1.03 | 1.09 | 1.11 | 0.956 | 1.02 |
| Cc1cc(C(C)(C)C)c(O)c(C(C)(C)C)c1 | 1.01 | 1.04 | 1.04 | 1 | 1.05 | 1.12 | 1.11 | 1.19 | 0.924 | 1.06 |
| CC(C)(O)[C@@H]1CC[C@](C)([C@H]2[C@@H](O)C[C@@]3(C)[C@@H]4C[C@H](O)[C@H]5C(C)(C)[C@@H](O[C@@H]6OC[C@@H](O)[C@H](O)[C@H]6O[C@@H]6O[C@H](CO)[C@@H](O)[C@H](O)[C@H]6O)CC[C@@]56C[C@@]46CC[C@]23C)O1 [Astragaloside III] | 1.09 | 1.07 | 1.01 | 1.02 | 1.06 | 1.07 | 1.04 | 1.19 | 0.952 | 1.11 |
| C[C@@H]1O[C@@H](O[C@H]2[C@H](Oc3cc(O)c4c(c3)O[C@H](c3ccc(O)cc3)CC4=O)O[C@H](CO)[C@@H](O)[C@@H]2O)[C@H](O)[C@H](O)[C@H]1O [Naringin] | 0.96 | 1.09 | 0.933 | 1.08 | 1.06 | 1.04 | 1.14 | 1.21 | 0.897 | 1.09 |
| CNC(=O)c1ccc(C)c(-n2c(C)cc(OCc3ccc(F)cc3F)c(Br)c2=O)c1 | 1.02 | 1.03 | 1.03 | 1.02 | 1.19 | 1.05 | 1 | 1.08 | 0.914 | 1.04 |
| O=c1c(O)c(-c2cc(O)c(O)c(O)c2)oc2cc(O)cc(O)c12 [Myricetin] | 0.403 | 0.684 | 0.387 | 0.742 | 0.505 | 0.659 | 0.543 | 0.424 | 0.604 | 0.969 |
| COc1c(C)cnc(Cn2cnc3c(Cl)nc(N)nc32)c1C | 1.04 | 1.04 | 0.99 | 1.04 | 1.01 | 1.06 | 1.19 | 1.09 | 1.02 | 1.05 |
| COc1ccc(C(=C2C(=O)Nc3ccccc32)c2ccc(OC)cc2)cc1 | 1 | 1.03 | 0.92 | 1.03 | 1.1 | 1.09 | 1.08 | 1.15 | 0.944 | 1.03 |
| Cc1c(C)c2c(c(C)c1O)CCC(C)(C(=O)O)O2 (stereo not given) [Trolox] | 1.03 | 1.05 | 1.02 | 0.957 | 1.05 | 1.12 | 1.11 | 1.22 | 1.02 | 1.07 |
| O=C(Nc1ccc2[nH]nc(-c3ccncc3)c2c1)[C@@H]1CCN(CC(=O)N2CCN(c3ccc(-c4ncccn4)cc3)CC2)C1 | 1.05 | 1.02 | 1.02 | 1 | 1.04 | 1 | 1.09 | 1.16 | 0.931 | 0.89 |
| COC1=C(OC)C(=O)C(CCCCCCCCCCO)=C(C)C1=O [Idebenone] | 1.04 | 1.05 | 0.937 | 1.04 | 1.02 | 1.04 | 1.04 | 1.03 | 0.917 | 1.02 |
| CC(=O)CCCCn1c(=O)c2c(ncn2C)n(C)c1=O [Pentoxifylline] | 1.05 | 1.01 | 1.02 | 1.04 | 1.01 | 1.02 | 1.04 | 0.959 | 0.943 | 0.997 |
| Cn1cc(-c2ccc3c(c2)CCN3C(=O)Cc2cccc(C(F)(F)F)c2)c2c(N)ncnc21 | 1.04 | 1.1 | 1.06 | 1.07 | 1.08 | 1.03 | 1.23 | 1.18 | 0.993 | 1.18 |
| CN(C)C[C@@H]1CCn2cc(c3ccccc32)C2=C(C(=O)NC2=O)c2cn(c3ccccc23)CCO1 [Ruboxistaurin hydrochloride] | 1.1 | 1.04 | 0.991 | 1.01 | 1 | 1.12 | 1.03 | 1.24 | 0.894 | 0.897 |
| Oc1cc(O)c2c(c1)O[C@H](c1ccc(O)c(O)c1)[C@@H](O)C2 [Cianidanol] | 1.01 | 1.07 | 0.93 | 1.06 | 1.16 | 1.07 | 1.26 | 1.17 | 1 | 1.07 |
| CN(C)CCCN1c2ccccc2CCc2ccc(Cl)cc21 [Clomipramine hydrochloride] | 1 | 1.1 | 0.961 | 0.987 | 1.07 | 1.01 | 1.14 | 1.02 | 0.864 | 1.08 |
| C[C@H]1Oc2cc(cnc2N)-c2c(nn(C)c2C#N)CN(C)C(=O)c2ccc(F)cc21 [Lorlatinib] | 0.997 | 1.03 | 1.05 | 1.03 | 0.999 | 1.02 | 1.08 | 1.26 | 1.14 | 1.05 |
| O=C(COc1ccc(Cl)cc1)NC1CCC(NC(=O)COc2ccc(Cl)cc2)CC1 (stereo not given) | 1.03 | 1.04 | 0.954 | 1.03 | 1.05 | 1.01 | 1.07 | 1.08 | 0.894 | 1.05 |
